HTT prom inh = HTT promoter inhibition. HEK293 HTT promoter firefly luciferase reporter, 24 h. Potency, µM (series often up to 57.5 µM), for the others: top-dose activity change, negative = inhibition, hits mostly inhibitors. 0.93% of 48,000 active. AID 1508623; also: nearly all actives have a fitted effect of over 50% in size
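Quantitative HTS used concentration series of up to 57.5 uM final on HEK293 luciferase reporter cells, 24 h at 37 degrees C. Readout was Dual-Glo firefly luminescence.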
HTT-AS promoter = activators of huntingtin-antisense promoter activity; HEK293 HTT-AS promoter firefly luciferase reporter, 24 h; response scale: percent change from vehicle, -100% = no light; Potency, µM (top dose mostly 57.5 µM), inactives show top-dose activity change, positive = activation, actives largely listed as activators; 0.24% of 48,000 active; AID 1508624; also: nearly all actives have a fitted effect of over 55% in size
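Quantitative HTS used concentration series of up to 57.5 uM final on HEK293 luciferase reporter cells, 24 h at 37 degrees C. Readout was Dual-Glo firefly luminescence.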
OvCa metastasis = blocks SKOV3ip1 adhesion and invasion in omental model | SKOV3ip1-GFP adhesion/invasion on 3D omental model, fluorescence | Potency, µM (top dose mostly 45.8 µM), without a hit: at the top dose activity change, negative = inhibition, usual class: inhibitors | 0.1% of 46,000 active | AID 1963576;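 also: plate controls were DMSO wells for no effect and tomatine positive control wells for full effect; nearly all actives have a fitted effect of over 65% in size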
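Primary human omental fibroblast/mesothelial 3D culture pre-formed 48 h. SKOV3ip1-GFP cells added with compounds (0.36-46 umol/L), incubated 2 h RT/16 h 37 C, fixed; GFP cells quantified at 488/509 nm.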
mTORC1 inh = mTORC1 pathway inhibition measured by phospho-rpS6; Tsc2-/- p53-/- MEF, phospho-rpS6 immunofluorescence/PI, 24 h; Potency, µM (highest dose often 38.3 µM), inactives show top-dose activity change, negative = inhibition, actives largely listed as inhibitors; 0.78% of 44,000 active; AID 493208;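 also: plate controls were DMSO for no effect and rapamycin for full effect; nearly all actives have a fitted effect of over 50% in size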
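Read-out: phospho-S6 Alexa-488 intensity over PI intensity per well, scored as % active cells using thresholds from rapamycin (7.5 nM) and DMSO controls. Tsc2-/-, p53-/- MEFs exposed to compound for 24 h; PI cell count recorded as viability.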
PMP22 txn prim = modulators of PMP22 gene transcription in S16 Schwann cells. S16 Pmp22-F2sN Schwann cells, FLuc/NLuc coincidence luminescence, 24 h. Potency, µM (highest dose often 57.5 µM), without a hit: at the top dose activity change, negative = inhibition, most hits filed as inhibitors. 2% of 43,000 active. AID 1508649; active = clear falling dose curves in both reporters; inconclusive = both reporters move, but less clearly or upward; inactive = either reporter flat; the % is the NLuc reporter signal; also: % is scaled to controls: 0 for no effect and ±100 for the full control effect
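S16(c9) Schwann cells with FLuc/NLuc coincidence reporter in the Pmp22 3' UTR; compounds pin-transferred, 24 h at 37C. Dual-luciferase read: FLuc first, then NLuc after Stop&Glo, each 10 min at room temperature.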
S16 viability = cytotoxicity in S16 Pmp22-F2sN Schwann cells; Potency, µM (highest dose often 57.5 µM), for inactives: at the top dose activity change, negative = cytotoxicity, most hits filed as cytotoxic; AID 1508642; S16 Pmp22-F2sN Schwann cells (luciferase reporters placed in the Pmp22 gene) viability, CellTiter-Glo, 24 h; 0.48% of 43,000 active; also: % is scaled to controls: 0 for no effect and ±100 for the full control effect; nearly all actives have a fitted effect of over 65% in size
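CellTiter-Glo counter-screen, qHTS, 1536-well. Cells: S16(c9) Pmp22-F2sN, 500-1,000/well in DMEM + 10% FBS. Cpd 23 nL pin transfer, 24 h, 37C/5% CO2. Read: luminescence, CCD imager.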
* = called active by the depositor; i = inactive; u = inconclusive; x = no result shown; ! = a repeat was not active. The list is not random: actives were taken first. Their share in the collection is about 3.6%. Unless noted, calls follow the shape of the dose curve; as a rule, active = well fitted curve in the direction sought with a large enough effect; inconclusive = small, poorly fitted or top-dose-only effect, or another doubt; inactive = no such curve, though single readings can be large; an effect the other way counts as inactive or inconclusive. Potency is read from the fitted curve at half-maximal effect.

SMILES	HTT prom inh	HTT-AS promoter	OvCa metastasis	mTORC1 inh	PMP22 txn prim	S16 viability
CN(C)CC(C)(C)CNc1nn2c(-c3ccccc3)nnc2cc1C1CCC1	-22%	-27%	-16%	x	x	x
CNC(=O)c1cc(Nc2nnc(-c3ccc(O)cc3)c3ccccc23)ccc1OC	-9%	-22%	2%	2%	-22%	u
CC(C=CC1=C(C)CCCC1(C)C)=CC=CC(C)=CC(=O)O	u	-11%	-24%	x	x	x
CC1CCN(c2nc3ccc(C(=O)NCc4ccccc4Cl)cc3s2)CC1	0.28µM*	-81%	2%	2%	-17%	-1%
O=C(Cn1c(=O)c2ccccc2n(CC(=O)Nc2ccccc2F)c1=O)NCCc1ccccc1	-1%	-7%	i	-12%	-7%	0%
Oc1cc(-c2nc(-c3ccccc3)[nH]c2-c2ccncc2)ccc1Cl	u	-25%	-11%	x	x	x
CCOC(=O)c1cc2c(=O)n3ccccc3nc2n(CC2CCCO2)c1=NC(=O)c1ccc(OCC)cc1 (configuration not stated)	-4%	-12%	-2%	2%	u	0%
Cc1cc(F)ccc1S(=O)(=O)NCC(c1ccco1)S(=O)(=O)c1cccs1 (configuration not stated)	-17%	-5%	u	1%	u	16µM*
Cc1ccc(C)c(CN2C(=O)C(=O)c3ccccc32)c1	-24%	-25%	1%	2.9µM*	u	u
Cc1ccc(-c2nc(Cn3c(SCc4ccc(F)cc4)nc4cccnc43)c(C)o2)cc1	u	-36%	-22%	-8%	7.4µM*	-18%
CCC1=C(c2ccc(C)cc2)S(=O)(=O)N=C1N1CCC(C(=O)NCc2ccc(C)cc2)CC1	u	-38%	i	0%	-6%	u
COc1cc(-c2noc(-c3ccc(NCc4cccnc4)c([N+](=O)[O-])c3)n2)cc(OC)c1OC	8%	-8%	i	0%	7.1µM*	-8%
O=C(c1ccco1)N1CCN(C(=O)c2cnn(-c3cccc(F)c3)c2C2CCNCC2)CC1	5%	-1%	43%	8%	23%	-1%
O=C(NCCc1ccccc1)C(=O)NCC(c1cccnc1)N1CCN(c2ccc(F)cc2)CC1 (configuration not stated)	14µM*	-49%	-2%	u	u	u
O=S(=O)(c1ccc(Cl)cc1)c1nnn2c1nc(NC1CCCCC1)c1sccc12	-2%	-24%	0%	-3%	u	-5%
Cc1ccccc1-n1c(Cn2nc(-c3cccc(O)c3)c3c(N)ncnc32)nc2cccc(C)c2c1=O	u	-42%	6%	x	x	x
COc1ccc(-n2nc3c(N4CCCC(C(=O)NCc5ccc(C)cc5)C4)nnc(C)c3c2C)cc1 (configuration not stated)	-19%	-64%	13µM*	-19%	u	u
COc1ccc(N2CCN(C(=O)CCc3c(C)nc4cc(-c5ccc(Cl)cc5)nn4c3C)CC2)cc1	0.32µM*	-78%	16%	0%	-17%	-11%
CSc1cccc(Nc2ncc3cc(-c4c(Cl)cccc4Cl)c(=O)n(C)c3n2)c1	0%	0%	-6%	x	x	x
O=C(O)c1cccc(-c2noc(-c3ccccc3F)n2)c1	7.9µM*!	4%	9%	x	x	x
Cc1ccc(S(=O)(=O)c2nc(-c3cccs3)oc2SCC(=O)Nc2cc(C)cc(C)c2)cc1	u	-26%	u	21µM*	u	1%
COc1cc(C2CC(=O)c3c([nH]c(C(=O)OCC4CCCCC4)c3C)C2)cc(OC)c1OC (configuration not stated)	u	-51%	18%	-20%	5.7µM*	-11%
Cc1ccc2cc(CN(C(=O)c3cccc(Cl)c3)c3ccccc3)c(=O)[nH]c2c1	-19%	2%	0%	-7%	-7%	1%
CCOc1ccc(NC(=O)CCc2c(C)nc3cc(-c4ccc(Cl)cc4)nn3c2C)cc1	u	-80%	u	2%	-26%	-1%
Cc1cc(C(=O)N2CCN(c3cccc(Cl)c3)CC2)n(-c2ccccc2)n1	-17%	-28%	5%	x	x	x
SMILES	HTT prom inh	HTT-AS promoter	OvCa metastasis	mTORC1 inh	PMP22 txn prim	S16 viability
COc1cc(C2CC(=O)c3c([nH]c(C(=O)OC4CCCCC4)c3C)C2)cc(OC)c1OC (configuration not stated)	u	-52%	u	u	18µM*	u
COc1cc(Cl)c(C)cc1NC(=O)C1CCN(c2nc3ccccc3n3cccc23)CC1	u	-32%	-2%	15µM*	u	-6%
O=C(CSc1c2c(nc3ccc(Cl)cc13)CCCC2)N1CCN(c2ccc(Cl)cc2)CC1	2%	-14%	-5%	1%	u	-2%
COc1ccccc1Nc1c2c(nc3ccc(NC(=O)c4ccc(N(C)C)cc4)cc13)CCCC2	u	-42%	u	5.2µM*	u	u
COc1ccc(-c2nn(C)c3sc(C(=O)Nc4cccc(F)c4)cc23)cc1OC	u	-26%	-35%	u	u	14µM*
COc1cc(C(=O)NC(c2ccccc2Cl)c2cc(Cl)c3cccnc3c2O)cc(OC)c1OC (configuration not stated)	u	-59%	i	-20%	4.4µM*	u
CCOC(=O)Cn1c(=O)c2c(nc(N3CCOCC3)n2Cc2ccccc2)n(C)c1=O	3%	-4%	i	9.3µM*	-83%	6%
COc1cccc2cc(-c3nc4ccc(C)cc4[nH]3)c(=O)oc12	63%	0.32µM*	-11%	6%	11%	3%
Cc1c2cnn(CC(=O)N3CCN(c4ccc(F)cc4)CC3)c(=O)c2c(C)n1Cc1ccc(F)cc1	u	-23%	-8%	3%	u	-21%
Cc1ccc(C)c(N2CCN(CCCNC(=O)C3COc4ccccc4C3)CC2)c1 (configuration not stated)	u	-29%	-24%	12µM*	u	u
Cc1cc(N2CCN(C)CC2)nc2ccc(NC(=O)Nc3ccc(Cl)cc3)cc12	23%	4%	4%	1%	u	-26%
Cc1ccc(C)c(N2CCN(C(=O)C3CCN(c4nc(-c5ccc(C(C)C)cc5)no4)CC3)CC2)c1	0.11µM*	-93%	i	-27%	-22%	-20%
CCCCOCc1cc(CN2CCN(c3cccc(Cl)c3)CC2)c(O)c2ncccc12	u	-39%	-23%	u	2.7µM*	u
Cc1ccc(-c2cc3ncc4c(n3n2)-c2ccccc2OC4)cc1	41%	u	-3%	-9%	1%	-5%
COc1ccc(CC2SC(=O)NC2=O)cc1C(=O)NCc1ccc(C(F)(F)F)cc1 (configuration not stated)	-18%	-22%	2%	x	x	x
COC(=O)Nc1ccc(-c2nc(N3CCOCC3)c3cnn(C4CCN(C(=O)OC)CC4)c3n2)cc1	-31%	-44%	28%	x	x	x
